The results in this text go back to PubChem BioAssay AID651828 (ICCB-Longwood Screening Facility, Harvard Medical School, 2012).

Each structure is given as a SMILES string. Screen size: about 20,000 compounds; about 25 (0.1%) were called active. Many of the other results were omitted from the sample, so actives are more common in it than they were. Unmarked numbers belong to inactive results. Cut-off read from the data, not from the text of the source: active = % bound below about 75%; inactive = the rest.

Chain of Nucleoprotein (Rift valley fever virus (strain ZH-548 M12)) (P21700 whole entry, looked up): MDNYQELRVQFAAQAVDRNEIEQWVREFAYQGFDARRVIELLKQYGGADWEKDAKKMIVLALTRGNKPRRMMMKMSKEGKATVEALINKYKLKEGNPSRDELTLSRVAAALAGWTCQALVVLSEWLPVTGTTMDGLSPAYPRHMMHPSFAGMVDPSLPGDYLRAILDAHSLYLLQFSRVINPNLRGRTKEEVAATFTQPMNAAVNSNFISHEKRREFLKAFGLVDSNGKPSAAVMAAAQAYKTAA

This test addresses Nucleoprotein (Rift valley fever virus (strain ZH-548 M12)) (UniProt P21700). Put plainly: inhibitors of RVFV nucleoprotein–RNA binding, primary screen, biochemical, fluorescence polarization (AID 651828). The settings on record: RVFV N-RNA binding, hits give low values, concentration not given here. In general terms: Polarisation of emitted light reports the rotation of a fluorescent probe.
As for `Cc1cc(C)c2c(N)c(-c3n[nH]c(=S)n3C)sc2n1`, the % bound is 98.2%. On to `COc1ccc(-c2cc(-c3cccs3)n(-c3nc(C)cc(=O)[nH]3)n2)cc1`, for which the % bound was 109%. Under `O=C(O)c1cc(N=Cc2ccccc2)ccc1O` stands 108%; under `COc1c(C(=O)O/N=C(\N)c2cccs2)csc1Cl`, 95.1%. Under `N#CCCSc1nccn1Cc1ccccc1` stands 106%; under `O=C(Nc1ccccc1)C1CCCN(S(=O)(=O)c2ccccc2)C1` (stereo not drawn), 98.9%. Under `Cc1ccc(C(=O)c2sc3[nH]c(=O)c(C(=O)O)cc3c2N)cc1` stands 97.7%; under `Nn1c(Cc2ccccc2)nnc1SCC(=O)Nc1ccccc1F`, 91.9%; under `CC1CCCCN1S(=O)(=O)CCNC(=O)c1ccccc1` (stereo not drawn), 89.1%. For the molecule `CNS(=O)(=O)c1ccc(NC(=O)C2CC3C=CC2C3)cc1` (stereo not drawn), the % bound is 99.1%. The same measure for `O=C(OCCO)c1cc(Cl)c(C(=O)OCCO)cc1Cl`: 104%. As for `CC(C)NS(=O)(=O)c1ccc(NC(=O)C2CCCCC2)cc1`, the % bound is 98%.

As for `CCOc1ccc(C(=O)Nc2cccc(-c3ccc4nncn4n3)c2)cc1`, the % bound is 107%. Under `COc1ccc(N=Nc2c(-c3ccc(OC)cc3)[nH]oc2=O)cc1` stands 75.1%; under `N#Cc1c(NC(=S)NC(=O)c2ccco2)sc2c1CCCC2`, 97.3%. As for `CC(C)CC(=O)Nc1ccncc1`, the % bound was 86%. Under `O=C(Nc1c[nH]c2ccccc12)NC1CCCC1` stands 94.2%. The same measure for `O=S1(=O)CC(S(=O)(=O)c2ccccc2)c2ccccc21` (stereo not drawn): 92.2%. The same measure for `COc1ccc(N2CCN(C(C)=C3C(=O)c4ccccc4C3=O)CC2)cc1`: 96.4%.

Take `COC(=O)Nc1ccc(S(=O)(=O)Nc2cc(OC)nc(OC)n2)cc1`: the % bound was 95.6%.

For the molecule `CSc1n[nH]c(N)c1-c1ccccn1`, the % bound was 93.7%. Under `OC1CCN(Cc2ccc[nH]2)CC1` stands 95%; under `CCc1c(O)nc(SCc2ccccc2)n(C2CCCCC2)c1=O`, 92.2%; under `Cc1cc(=O)[nH]c(Nc2ccc(O)cc2)n1`, 96.9%.

Take `Cn1c(=O)n(Cc2ccco2)c(=N)c2c3c(sc21)CCCC3`: the % bound is 106%.

With `Cc1nc(SCC#N)c2c3c(sc2n1)CCCC3`, the % bound was 103%. In the case of `CN(C)c1ccc(C=NCC(O)CN=Cc2ccc(N(C)C)cc2)cc1` (stereo not drawn), the % bound is 97.1%. On to `O=C(CCN1C(=O)c2ccccc2C1=O)Oc1c(-c2ccco2)oc2ccccc2c1=O`, for which the % bound was 95%. Regarding `COc1ccc(Cl)cc1NC(=S)N1CCCCC1CO` (stereo not drawn), the % bound is 94.6%.

`CN(C)C(C#N)c1cn(C)c2ccccc12` (stereo not drawn): the % bound was 94.2%. Under `Cc1nnsc1C(=O)Nc1ccc(C(N)=O)cc1` stands 96.7%. The same measure for `CC[C@H](CO)Nc1nc(NCc2ccccc2O)c2ncn(C(C)C)c2n1`: 98.6%; for `CP(=O)(O)CN1CCN(CP(C)(=O)O)CC1`: 93%. For the molecule `CN(C)S(=O)(=O)c1ccc(C(=O)Nc2nnc(C3CC3)o2)cc1`, the % bound is 107%. With `NC(=O)c1cccc(NC(=O)C(F)(F)F)c1`, the % bound was 108%. The same measure for `O=c1[nH]c(=S)[nH]c(O)c1C=NC12CC3CC(CC(C3)C1)C2`: 91.6%; for `Cc1cc(Cl)ccc1NNC(=O)c1snnc1C`: 109%. The same measure for `CCC1CCC(N(CC)CCN(C)C)CC1` (stereo not drawn): 112%; for `CNC(=O)O/N=C/c1nn(C)cc1Br`: 94.8%.

Regarding `O=C(CC(C(=O)O)n1cccn1)c1ccc(Br)cc1` (stereo not drawn), the % bound was 98.3%.

For `O=S(=O)(c1ccccc1)c1ccc(I)cc1`, the % bound is 96.7%. Under `CC1(C)C(=O)C2(C(=O)Nc3cccc(C(F)(F)F)c3)CCC1C2` (stereo not drawn) stands 98.6%.

With `CC(Cn1cnc2ccccc21)C(=O)N/N=C/c1ccccc1` (stereo not drawn), the % bound is 98.5%. Regarding `O=C(CCc1ccccc1)NNc1ccc(F)cc1`, the % bound is 104%. The same measure for `N#Cc1cccc2c1-c1ccccc1C2`: 96%; for `CCCNC1=C(c2ccc(OC)cc2)C(=O)c2ccccc21`: 95.2%. The same measure for `Nc1nonc1C(=NCc1ccccc1)NO`: 96.3%. As for `COc1ccc(CCNC(N)=O)cc1OC`, the % bound is 94.3%. For the molecule `CC1=Nc2c(ccc3cccnc23)C1(C)C`, the % bound is 45.3% (active). The same measure for `COc1ccc(N2CC(NC(=O)NCC3CCCO3)CC2=O)cc1OC` (stereo not drawn): 110%; for `Cc1[nH]cc(Br)c(=O)c1OCC(=O)O`: 95.2%; for `CC1CCN(CC(=O)Nc2nccs2)CC1`: 91.9%.

Regarding `C/C(=N/NC(=O)c1ccoc1C)c1ccc(NC(=O)c2ccco2)cc1`, the % bound was 91.1%. Under `CC(=O)Oc1ccc(S(=NS(=O)(=O)c2ccccc2)c2ccc(OC(C)=O)cc2)cc1` stands 94.2%. In the case of `O=c1[nH][nH]c(=O)n1/N=C/C=C\c1ccccc1`, the % bound is 101%.

Turning to `CCN(CC)C(=O)N1CC(C)CC(C)C1` (stereo not drawn), the % bound was 95.2%. With `CCC(=O)NC1(C(F)(F)F)C(=O)NC(C)=C1C(=O)OC` (stereo not drawn), the % bound was 97%.

As for `CCSc1nc2ccccc2c(=O)n1C`, the % bound is 96.2%. The same measure for `Cc1cc(NN)nc(-c2ccccc2O)n1`: 91.2%; for `c1ccc2c(c1)CC(Nc1ccc3cn[nH]c3c1)C2`: 84.9%. Under `CC(C)CCn1c(CO)cnc1S(=O)(=O)C(C)C` stands 86.9%; under `CSc1sc(C(=O)NC(=O)NCc2cccnc2)c(C)c1-c1ccon1`, 93.2%; under `CCCCOc1ccc(C(C)(C#N)CC#N)cc1` (stereo not drawn), 102%. As for `NS(=O)(=O)c1ccc(NS(=O)(=O)/C=C/c2ccccc2)cc1`, the % bound was 80.7%.

On to `COc1ccc(C2CC(=O)c3cnc(NCCN4CCOCC4)nc3C2)cc1` (stereo not drawn), for which the % bound was 89.7%. Under `CS(=O)(=O)NCCS(=O)(=O)N1CCN(c2ccccc2)CC1` stands 97.1%; under `COc1ccc(CCC(=O)NCC#N)cc1`, 86.2%; under `CCOC(=O)Nc1sccc1C(N)=O`, 96.8%.

On to `O=C(CN1CCSCC1)N/N=C/c1ccc(Br)cc1`, for which the % bound was 101%. Under `O=S(=O)(c1ccccc1)N1CCn2cccc2C1c1ccccc1` (stereo not drawn) stands 99.1%; under `CN(C)NS(=O)(=O)C1CCS(=O)(=O)C1` (stereo not drawn), 93%; under `COC(=O)C12CCC(C)(C(=O)O1)C2(C)C` (stereo not drawn), 90.1%. Under `Cc1cc(C)cc(C(=O)NC(=S)Nc2ccc3[nH]c(=O)[nH]c3c2)c1` stands 98.5%; under `CC(C)CN1C(=O)C=CC1=O`, 86.4%; under `CCc1ccc(NC(=O)C(CC)CC)cc1`, 97.6%. Under `CCCC(=O)N1CCN(c2ccc(NC(=O)c3cccc(C)c3OC)cc2Cl)CC1` stands 92.1%; under `Cc1[nH]nc2c1C1C(C2)C1(C)C` (stereo not drawn), 96.4%; under `CCC(=O)N=c1sc2cc(Br)ccc2n1CCOC`, 101%.

On to `O=C(CS(=O)(=O)c1ccccc1)Nc1ccccc1O`, for which the % bound was 95.9%.

On to `CCCNC(=O)c1c(N)n(-c2ccccc2)c2nc3ccccc3nc12`, for which the % bound was 95.9%. As for `Cc1ccc(S(=O)(=O)NCc2csc(C)n2)c(C)c1`, the % bound is 105%. Under `Cc1ccc(NC(=O)Nc2c(C)noc2-c2ccc(C(F)(F)F)cc2)cc1` stands 97.4%.

Consider `Cc1nc2cc3nc(-c4cccs4)cnc3cc2n1C`, for which the % bound was 115%. Under `O=C1CC2(CCCC2)C(=O)N1c1ccc(S(=O)(=O)NCc2ccco2)cc1Cl` stands 94.5%; under `CC(Sc1nnc(-c2c[nH]c3ccccc23)n1C)c1ccccc1` (stereo not drawn), 96.8%. Under `CCOC(=O)N1CCN(C(=S)Nc2ccc(Oc3ccccc3)cc2)CC1` stands 92.1%; under `CC(C)(O)C(/C=C/c1ccccc1)=N/NC(N)=O`, 96.4%; under `Cc1ccccc1C(=O)Nc1cccc(N(C)C)c1`, 99.1%. As to `C=CCN(CC=C)C(=O)c1ccc(N2C(=O)CCC2=O)cc1`, the % bound was 95.1%. The same measure for `C[C@H](N[C@@H](CCc1ccccc1)C(=O)O)C(=O)N1Cc2ccccc2C[C@H]1C(=O)O`: 100%; for `CC(=O)Nn1nc2c(n1)C(=NNC(=O)c1ccccc1)c1nn(NC(C)=O)nc1C2=NNC(=O)c1ccccc1`: 98.5%.

For the molecule `O=C(NCCc1ccccc1)Nc1ccccc1`, the % bound was 108%. Under `COc1ccc(C(=O)NCCc2cc3c(OC)ccc(OC)c3[nH]c2=O)cc1` stands 97.1%; under `C=CCn1c(O)c(N=N)c2ccccc21`, 97.3%.

For `COc1ccc(OCC(=O)Nc2ccc(CN3CCOCC3)cc2)cc1`, the % bound is 87.6%. The same measure for `CCOC(=O)c1ccc(CC(=O)c2cc(CC)c(O)cc2O)o1`: 105%. Under `FC(F)(F)COc1ccc(-c2n[nH]c(=S)o2)cn1` stands 92.8%. The same measure for `COc1cc(CN2CCN3CCCC3C2C2CCCCC2)cc(OC)c1` (stereo not drawn): 107%.

On to `Cn1c(=O)c2cc3c(=O)n(C)c(=O)c3cc2c1=O`, for which the % bound was 101%. The same measure for `Cc1c(C(=O)NCCN2CCOCC2)sc2nc(-c3ccc(F)cc3)cn12`: 97%; for `COc1cc(C2c3c(oc4ccccc4c3=O)C(=O)N2CCCOC(C)C)cc(Br)c1O` (stereo not drawn): 97.6%. Under `O=C(C1CCCN(S(=O)(=O)c2ccccc2)C1)N1CCN(c2ccc(F)cc2)CC1` (stereo not drawn) stands 102%; under `CCSc1nc(=O)[nH]c2c1CCC2`, 92.2%. Regarding `COc1cccc(-c2ccc(=O)n(CC(=O)NCc3ccccc3)n2)c1`, the % bound was 85%. Under `CS(=O)(=O)c1ccccc1C(=O)Nc1ccc2sccc2c1` stands 96%; under `CS(=O)(=O)Cc1ccccc1`, 97.7%; under `O=C(CCC(=O)c1ccccc1)c1ccccc1`, 93.9%.

With `CC(C)Nc1ncccn1`, the % bound was 104%.
